# Measurements reported in PubChem BioAssay AID588507 (Broad Institute, 2011).
# Active and inactive are the calls of the source. How the calls were made is not given here.
# Assay: compound effect on GFP reporter cells – imaging, dry powder samples, counter-screen for PrP inhibitor project, dose response (AID 588507)
# Details: max activity: measured here: maximum activity across titration, at 0.0195 µM; series mostly up to 5 µM
smiles,measurement,value
COc1cc(SC)ccc1C(=O)Nc1nc2ccccc2[nH]1,max activity,451%
same,outcome,inactive
